For 7 compounds, growth results are on record in PubChem BioAssay (NCI).

The panel holds about 83,000 compounds, 20% with a hit somewhere; the sample as a whole holds those more often.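 Single-dose data. Exposure time 48 hours. Values below 10 considered active.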 Unmarked numbers belong to inactive results. Calls of active or inactive are those of the source.

What all share (assay): NCI-60 one-dose screen, 48 h (100 = growth as untreated, 0 = no growth, -100 = all killed)
Conditions in all cases: 10 µM unless noted

Experiment [1] relates to DU-145 prostate.
The test system of experiment [2] is K-562 leukemia.
In experiment [3] the test system is MALME-3M melanoma.
In experiment [4] the test system is MDA-MB-231 breast.
Experiment [5] deals with RXF 393 renal.
Experiment [6] relates to SF-268 CNS.
The subject of experiment [7] is SF-295 CNS.
Experiment [8] has as its system SF-539 CNS.
Experiment [9] has as its system UACC-257 melanoma.
Experiment [10] concerns M14 melanoma.
The subject of experiment [11] is HCT-15 colon.
The subject of experiment [12] is HT29 colon.
Experiment [13] concerns SNB-75 CNS.
Experiment [14] has as its system SNB-19 CNS.
The subject of experiment [15] is U251 CNS.
For experiment [16], the system named is PC-3 prostate.
Experiment [17] has as its system SK-MEL-5 melanoma.
In experiment [18] the test system is UACC-62 melanoma.
The subject of experiment [19] is LOX IMVI melanoma.
Experiment [20] concerns SK-MEL-28 melanoma.

`C=C1CC[C@@H]2C(C)(C)[C@@H](O)CC[C@@]2(C)[C@@H]1COc1ccc2ccc(=O)oc2c1`: the growth in experiment [1] was 91.8%; in experiment [2] it was 53.3%; in experiment [3] it was 89%; in [4], 89.4%; in [5], 88.5%; in [6], 78%. Also, the growth was 62.5% in experiment [7]; 86.1% in experiment [8]; 77.3% in experiment [9]; 80.4% in experiment [10]; 66.7% in [11]; 64.3% in experiment [12]. Also, the growth in experiment [13] is 83.8%; in experiment [14], 85.8%; in experiment [15], 75.8%; in experiment [16] it was 49.7%; in experiment [17] it was 61.7%; in experiment [18], 55.1%. The figures for the growth in experiment [19] and in experiment [20] were 82.8% and 92.3%, respectively.

With `CCOC(=O)C1=C(C)/C(=C\c2[nH]c(C)c(C(=O)OCC)c2C)N=C1C`, the growth was 96.2% in experiment [1]; 106% in experiment [2]; 94.6% in [3]; 82.8% in [4]; 101% in [5]; 79.1% in experiment [6]. The growth was 96.9% in [7]; 101% in [8]; 88.9% in experiment [9]; 95.9% in [10]; 91.4% in experiment [11]; 76.7% in experiment [12]. Besides, the growth is 89.1% in [13]; 89.7% in experiment [14]; 74.1% in [15]; 84.6% in experiment [16]; 97.4% in [17]; 90.9% in experiment [18]. The growth in [19] is 1.05% (active); in experiment [20], 88.3%.

For the compound `CCCC(CC)(C(=O)Nc1ccc2nc(C)cc(N)c2c1)C(=O)Nc1ccc2nc(C)cc(N)c2c1`, the growth in [1] was 111%; in [2], 102%; in experiment [3], 105%; in experiment [4] it was 100%; in experiment [5] it was 117%; in [6], 113%. For the same compound, the growth in experiment [7] was 108%; in experiment [8], 102%; in experiment [9], 99.7%; in experiment [10], 96.6%; in [11], 110%; in experiment [12], 99.1%. Further, the growth in experiment [13] was 100%; in experiment [14], 103%; in [15], 107%; in experiment [16], 95.8%; in experiment [17] it was 99.5%; in [18] it was 102%. In addition, the growth in experiment [19] was 100%; in [20] it was 110%.

In the case of `CCSc1oc(C)nc1[P+](c1ccccc1)(c1ccccc1)c1ccccc1`, the growth in experiment [1] is 29.5%; in [2], 19.8%; in experiment [3], 31.1%; in [4], 49.1%; in experiment [5] it was 50.9%; in [6], 25%. The growth in experiment [7] was 35.1%; in experiment [8], 59.1%; in experiment [9], 11.8%; in [10], 33.1%; in experiment [11], 92.1%; in experiment [12], 16.7%. For the same compound, the growth was 35.1% in experiment [13]; 19.3% in [14]; 20.2% in experiment [15]; 19.6% in experiment [16]; 1.8% (active) in experiment [17]; 28.7% in experiment [18]. In addition, the figures for the growth in experiment [19] and in [20] were 25.7% and 65.5%, respectively.

For the compound `C=C(CNCCc1ccc(O)cc1)[C@@H]1CC[C@]2(CO)CC[C@]3(C)[C@H](CC[C@@H]4[C@@]5(C)CCC(=O)C(C)(C)[C@@H]5CC[C@]43C)[C@@H]12`, the growth in experiment [1] was 43.2%; in [2], -26.3% (active); in experiment [3] it was -57.3% (active); in [4], 1.97% (active); in [5], 26%; in experiment [6] it was 45.9%. The growth in experiment [7] is 84.2%; in experiment [8] it was 78.8%; in experiment [9] it was -12.8% (active); in [10] it was -76.3% (active); in experiment [11], 6.17% (active); in experiment [12] it was -42.5% (active). Besides, the growth is 91.2% in [13]; 49% in experiment [14]; -63.9% (active) in experiment [15]; 14.6% in experiment [16]; -4.88% (active) in [17]; -29.5% (active) in experiment [18]. The figures for the growth in experiment [19] and in [20] were -89.7% (active) and -10.8% (active), respectively.

Regarding `COc1cc(C(=O)c2c(-c3ccccc3)oc3c(OC)cccc23)cc(OC)c1OC`, the growth in [1] is 6.56% (active); in experiment [2], 12.3%; in experiment [3], 42.2%; in experiment [4], -0.456% (active); in experiment [5] it was -3.42% (active); in [6], 30.1%. In addition, the growth in [7] was 2.79% (active); in [8], -26.1% (active); in experiment [9] it was 71.1%; in experiment [10], 3.87% (active); in experiment [11], 5.88% (active); in experiment [12] it was 8.2% (active). In addition, the growth in [13] is 7.41% (active); in [14], 25%; in experiment [15], 14.2%; in experiment [16], 17.2%; in experiment [17], -42.3% (active); in [18] it was 30.2%. Also, the growth was 12.2% in [19] and 59.9% in experiment [20].

As to `CCOc1ccc(-n2nc(C(=O)NCc3ccccc3OC)nc2-c2cc(OC)c(OC)c(OC)c2)cc1`, the growth is 65.2% in [1]; 22.1% in experiment [2]; 87.5% in experiment [3]; 17.8% in [4]; 43.5% in experiment [5]; 54.1% in [6]. Moreover, the growth in experiment [7] was 34.8%; in experiment [8] it was 49.2%; in experiment [9], 62.7%; in experiment [10], 42.2%; in [11], 29%; in experiment [12], 40.6%. The growth in experiment [13] was 30%; in [14], 45.2%; in experiment [15] it was 42.5%; in experiment [16] it was 24.6%; in experiment [17], -1.22% (active); in experiment [18] it was 37%. For the same compound, the growth is 36.3% in [19] and 36.6% in experiment [20].
